Data as given in PubChem BioAssay.
For part of these data: Potency and affinity values are given separately. Active and inactive are the calls of the source. Unless noted, how the calls were made is not given here.

Columns and labels:
[1] = antimalarial activity against Dd2 strain (AID 2302;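 active means growth inhibition above 50% at the single 2 µM test dose, taken to imply half-maximal potency below 2 µM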;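 further: 0% = DMSO untreated growth and 100% = chloroquine plus artemisinin killed control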); conditions: P. falciparum Dd2 in RBCs, LDH growth readout, 72 h; at 2 µM; stronger effect = higher value
[2] = human hepatoma cell viability loss – ATP luminescence, cytotoxicity control for P. falciparum antimalarial project, primary screen (AID 2303;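 active means inhibition above 50%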;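 further: 0% = DMSO wells and 100% = digitonin-killed cells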); conditions: HepG2 viability, 24-48 h, at 10 µM, stronger effect = higher value
[3] = target: L-lactate dehydrogenase (Plasmodium falciparum (isolate CDC / Honduras)) (UniProt Q27743); assay: PfLDH activity inhibition – cell lysate, 3D7 strain, counter-screen for P. falciparum growth inhibition project (AID 2304);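 further: 0% = vehicle and 100% = reference inhibitor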; conditions: P. falciparum 3D7 crude extract, LDH APAD/NBT absorbance; at 2 µM; stronger effect = higher value
[4] = inhibition of 3D7 malaria parasite growth – strain 3D7 (AID 2306);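 further: 0% = DMSO wells and 100% = chloroquine plus artemisinin control wells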; conditions: P. falciparum 3D7 erythrocytic growth, LDH absorbance, 72 h; at 2 µM; stronger effect = higher value
[5] = target: Plasmodium falciparum protein kinase 6 (PK6, PF3D7_1337100) (UniProt Q8IDW1); assay: PfPK6 kinase inhibitors, biochemical, TCAMS library (AID 1159586); conditions: recombinant PfPK6, Kinase-Glo ATP depletion luminescence
[6] = target: Protein kinase 7 (PK7), Plasmodium falciparum 3D7 (PF3D7_0213400) (UniProt Q7YTF7); assay: inhibition of Plasmodium PK7 catalytic activity – biochemical, TCAMS antimalarial set, Kinase-Glo luminescence (AID 1159587); conditions: recombinant PfPK7, Kinase-Glo ATP depletion luminescence
[7] = target: Calcium-dependent protein kinase 4 (Plasmodium falciparum (isolate 3D7)) (UniProt Q8IBS5); assay: PfCDPK4 kinase inhibitors, biochemical, TCAMS library (AID 1159588; cut-off not given, nearly all actives have IC50 up to about 0.91 µM); conditions: recombinant PfCDPK4, Kinase-Glo ATP depletion luminescence
Sequence of Calcium-dependent protein kinase 4 (Plasmodium falciparum (isolate 3D7)) (Q8IBS5 whole entry, looked up): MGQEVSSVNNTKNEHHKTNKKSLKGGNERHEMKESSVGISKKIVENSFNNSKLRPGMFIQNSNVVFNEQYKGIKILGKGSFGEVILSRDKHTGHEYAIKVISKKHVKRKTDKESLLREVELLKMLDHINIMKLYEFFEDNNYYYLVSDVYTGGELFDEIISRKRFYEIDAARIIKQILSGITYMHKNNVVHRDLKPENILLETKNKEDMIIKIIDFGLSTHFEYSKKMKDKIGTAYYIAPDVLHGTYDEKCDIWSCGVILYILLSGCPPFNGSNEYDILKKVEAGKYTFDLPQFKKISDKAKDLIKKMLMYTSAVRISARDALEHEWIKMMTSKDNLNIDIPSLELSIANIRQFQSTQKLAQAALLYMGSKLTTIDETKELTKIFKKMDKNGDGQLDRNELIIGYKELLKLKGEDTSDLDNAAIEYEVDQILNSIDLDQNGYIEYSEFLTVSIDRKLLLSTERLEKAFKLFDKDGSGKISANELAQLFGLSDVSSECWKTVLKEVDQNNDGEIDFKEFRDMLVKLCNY

Sequence of L-lactate dehydrogenase (Plasmodium falciparum (isolate CDC / Honduras)) (Q27743 whole entry, looked up): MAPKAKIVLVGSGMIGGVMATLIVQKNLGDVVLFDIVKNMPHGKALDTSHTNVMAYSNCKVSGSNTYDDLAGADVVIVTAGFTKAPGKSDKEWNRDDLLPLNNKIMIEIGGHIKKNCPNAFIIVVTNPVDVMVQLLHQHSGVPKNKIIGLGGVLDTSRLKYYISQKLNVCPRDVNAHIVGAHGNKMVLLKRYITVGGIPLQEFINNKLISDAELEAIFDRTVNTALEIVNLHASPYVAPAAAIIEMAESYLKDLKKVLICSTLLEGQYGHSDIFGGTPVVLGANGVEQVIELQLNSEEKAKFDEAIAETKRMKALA
Sequence of Protein kinase 7 (PK7), Plasmodium falciparum 3D7 (PF3D7_0213400) (Q7YTF7 1-343): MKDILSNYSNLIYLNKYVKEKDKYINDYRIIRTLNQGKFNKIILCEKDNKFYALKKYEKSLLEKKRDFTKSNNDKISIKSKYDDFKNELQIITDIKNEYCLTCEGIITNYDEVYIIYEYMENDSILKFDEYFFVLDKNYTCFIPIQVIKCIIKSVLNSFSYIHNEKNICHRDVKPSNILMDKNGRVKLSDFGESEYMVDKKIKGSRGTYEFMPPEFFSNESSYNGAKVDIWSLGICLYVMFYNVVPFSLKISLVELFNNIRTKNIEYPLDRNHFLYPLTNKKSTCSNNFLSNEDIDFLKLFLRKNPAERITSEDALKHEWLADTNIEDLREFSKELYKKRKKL
Sequence of Plasmodium falciparum protein kinase 6 (PK6, PF3D7_1337100) (Q8IDW1 1-305): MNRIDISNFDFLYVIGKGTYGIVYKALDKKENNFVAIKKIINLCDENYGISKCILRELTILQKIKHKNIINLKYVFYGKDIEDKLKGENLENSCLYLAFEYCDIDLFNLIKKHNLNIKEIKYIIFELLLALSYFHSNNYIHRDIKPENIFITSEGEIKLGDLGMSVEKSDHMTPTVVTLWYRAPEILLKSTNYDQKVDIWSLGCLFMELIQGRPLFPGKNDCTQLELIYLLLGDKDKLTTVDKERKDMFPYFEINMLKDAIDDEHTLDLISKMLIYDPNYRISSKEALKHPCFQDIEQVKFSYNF

CN1CCC=C(C(=O)NCC(C)(C)c2nc(-c3ccc(Cl)c(O)c3)c(-c3ccncc3)[nH]2)C1
inactive: inhibition [2] 39% | inhibition [3] -1% | outcome [5] | outcome [6] | outcome [7]
active: growth inhibition [1] 96% | growth inhibition [4] 96%

c1ccc(Oc2ccc(Nc3ccnc4cc(-c5ccc(CNCCN6CCOCC6)o5)ccc34)cc2)cc1
active: growth inhibition [1] 99% | growth inhibition [4] 99%
inactive: inhibition [2] 20% | inhibition [3] -3% | outcome [5] | outcome [6] | outcome [7]

CN(C(=O)c1cc2c(-c3cncnc3)cccc2[nH]1)c1ccccc1
inactive: inhibition [2] 1% | inhibition [3] 0% | outcome [5] | outcome [6] | outcome [7]
active: growth inhibition [1] 99% | growth inhibition [4] 92%

Nc1ncc(-c2cn[nH]c2)cc1-c1nc2ccc(Cl)cc2[nH]1
active: growth inhibition [1] 100% | growth inhibition [4] 101%
inactive: inhibition [2] 46% | inhibition [3] -5% | outcome [5] | outcome [6] | outcome [7]

COc1ccc(-c2cnc3ccc(N4CCCC4)nn23)cc1OC
active: growth inhibition [1] 98% | growth inhibition [4] 98%
inactive: inhibition [2] 40% | inhibition [3] 0% | outcome [5] | outcome [6] | outcome [7]

CN(C)CCN(C)Cc1ccc(-c2ccc3c(Nc4ccc(Oc5ccccc5)cc4)ccnc3c2)o1
inactive: inhibition [2] 5% | inhibition [3] -4% | outcome [5] | outcome [6] | outcome [7]
active: growth inhibition [1] 100% | growth inhibition [4] 100%

N#CCc1ccc(Nc2nccc(Nc3ccc(Oc4ccccc4)cc3)n2)cc1
active: growth inhibition [4] 98%
inactive: growth inhibition [1] 47% | inhibition [2] -1% | inhibition [3] 6% | outcome [5] | outcome [6] | outcome [7]

COc1cc(-c2nc(C(C)(C)CN)[nH]c2-c2ccncc2)ccc1Br
inactive: inhibition [2] 17% | inhibition [3] 1% | outcome [5] | outcome [6] | outcome [7]
active: growth inhibition [1] 95% | growth inhibition [4] 97%

COc1cccc(CNCC(C)(C)c2nc(-c3ccc(Cl)c(O)c3)c(-c3ccncc3)[nH]2)c1
active: growth inhibition [1] 98% | inhibition [2] 74% | growth inhibition [4] 101%
inactive: inhibition [3] -9% | outcome [5] | outcome [6] | outcome [7]

Cc1nnc(-c2cccc(Nc3ccnc4cc(-c5nccs5)ccc34)c2)o1
active: growth inhibition [1] 89% | growth inhibition [4] 95%
inactive: inhibition [2] 38% | inhibition [3] -2% | outcome [5] | outcome [6] | outcome [7]

CNCC(C)(C)c1nc(-c2ccc(Cl)c(O)c2)c(-c2ccncc2)[nH]1
inactive: inhibition [2] 46% | inhibition [3] -2% | outcome [5] | outcome [6] | outcome [7]
active: growth inhibition [1] 96% | growth inhibition [4] 98%

Cc1cc(F)ccc1-c1nc(Nc2ccncc2)c2ccn(C)c2n1
active: growth inhibition [4] 89%
inactive: growth inhibition [1] 8% | inhibition [2] 9% | inhibition [3] 5% | outcome [5] | outcome [6] | outcome [7]

CN(C)CCOc1ccc(-c2cc(-c3ccnc(N)n3)c(-c3ccc(Cl)c(O)c3)o2)cc1
active: growth inhibition [1] 91% | growth inhibition [4] 101%
inactive: inhibition [2] 14% | inhibition [3] 5% | outcome [5] | outcome [6] | outcome [7]

CS(=O)(=O)Cc1ccc(Nc2nccc(-c3c(-c4cccc(NC(=O)c5c(F)cccc5F)c4)nn4ncccc34)n2)cc1
active: growth inhibition [1] 93% | inhibition [2] 86% | growth inhibition [4] 97%
inactive: inhibition [3] 1% | outcome [5] | outcome [6] | outcome [7]

N#Cc1ccc(-c2cnc3ccc(NCCc4cccnc4)nn23)cc1
active: growth inhibition [1] 81% | growth inhibition [4] 99%
inactive: inhibition [2] 27% | inhibition [3] 6% | outcome [5] | outcome [6] | outcome [7]
